This is one part of a sample in which hits are shown more often than they occur.
Ba CapD inh: blocks the Bacillus anthracis CapD enzyme | purified CapD enzyme, fluorescence intensity read-out; hits give low values | z-score (concentration not given with the values) | hit rate 0.23% among 140,000; in the data active = z-score mostly below about -2.9, no sharp cut-off; inactive = mostly above about -1.9
Each line names hits and unclear results; the compound was inactive in the other large screens.

O=C(O)CSCC(=O)Nc1ccc(-c2nc3ccccc3s2)cc1	none
Cc1ccc(S(=O)(=O)c2nc(C)oc2N(C)C)cc1	Ba CapD inh -3
O=C(Nc1ccc(F)cc1)Nc1ccc2c(c1)C(=O)OC2	none
Cn1c(=O)c(=O)n(C)c2cc(S(=O)(=O)CCC(=O)NCc3ccccc3)ccc21	none
C/C(=N\N1C(=O)c2ccccc2C1=O)C1C(=O)c2ccccc2C1=O	none
Cc1ccc(NNC(=O)c2c(-c3ccccc3)noc2C)cc1C	none
COc1ccc(N/C(C)=C/C(=O)c2ccccc2)cc1	none
O=C(Nc1cccc(Br)c1)c1cccc2c1C(=O)c1ccccc1-2	none
Cc1ccc(N=NN(C)C)cc1	none
Cc1ccccc1S(=O)(=O)Cc1ccc(C(=O)NC(C)c2ccccc2)o1 (stereo unspecified)	none
COC(=O)C(C(=O)OC)C(Nc1ccccc1)c1ccccc1 (stereo unspecified)	Ba CapD inh -7.1
Cc1ccc(C)c(N2CCN(S(=O)(=O)c3ccc4[nH]c(=O)ccc4c3)CC2)c1	none
COc1ccc(NC(=S)N(C(C)C)C2CCN(C(C)C)CC2)cc1Cl	none
Nc1[nH]nc(Nc2cccc(Cl)c2Cl)c1C(=O)c1cccs1	none
COc1ccc2cc(CCNC(=O)c3cccc(C(F)(F)F)c3)c(=O)[nH]c2c1	none
Cc1[nH]c(=O)c(C#N)c(C)c1Cl	none
O=C(NN1S(=O)(=O)c2ccccc2S1(=O)=O)c1cccc(Br)c1	Ba CapD inh -3.7
CCOc1ccc(NC(=O)c2cn(CC(C)C)c(=O)c3c2c2ccccc2n3C)cc1	none
COc1cc(/C=N/n2cnnc2-n2nc(C)cc2C)cc([N+](=O)[O-])c1O	none
CCOC(=O)c1c[nH]c2c(F)ccc(F)c2c1=O	none
CC(C)(C)c1ccc(COC(=O)NNC(=O)/C=C/c2ccc(F)cc2Cl)cc1	none
N#CCC(=O)Nc1ccc(Cl)cc1Cl	none
C/C(=N/O)C1C(=O)c2ccccc2C1=O	Ba CapD inh -4.3
CCOC(=O)c1coc2c(F)c(F)c(F)cc2c1=O	Ba CapD inh -12
O=C(CSc1nc2c(c(=O)n1-c1ccc(Cl)cc1)SCC2)Nc1nccs1	none
CCOc1cc(C=C2C(=O)N(C)C(=O)N(C)C2=O)ccc1OCCBr	none
Cc1cccn2cc(CCNC(=O)CC3CCCCC3)nc12	none
CCOC(=O)/C=C1\CCCCCN1	none
COc1ccc(/C=C2/C(=O)C(C)(C(C)C)CCC2C)cc1 (stereo unspecified)	none
Cc1ccc(C)n1-c1cccc(N)c1	none
Cc1ccc(CN2CCN(N=Cc3ccccc3OCC(=O)O)CC2)c(C)c1	none
O=C(O)CSc1ncccc1[N+](=O)[O-]	none
CC(=O)Nc1ccc(N/C(C)=C/C(=O)c2cccnc2)cc1	Ba CapD inh -4.1
CC(=O)N(C(C)=O)S(=O)(=O)c1ccc(N=NN(C)C)cc1	Ba CapD inh -5.1
O=C(O)c1cc2cccc([N+](=O)[O-])c2[nH]1	Ba CapD inh -4.6
CCc1ccc2c(c1)S(=O)(=O)C(C(F)(F)F)CO2 (stereo unspecified)	Ba CapD inh -6.6
O=C(NCCCN1CCCCCC1)c1ccc2c(Cl)c3c(nc2c1)CCCC3	none
OCC1OC(Nc2ccccn2)C(O)C(O)C1O (stereo unspecified)	none
CSC(SC)=C(C#N)C(=O)c1cccc(C)c1	none
CCOc1ccc(-c2cc(C(N)=O)on2)cc1	none
CC1(C)OC(=O)C(=Cc2cccs2)C(=O)O1	none
CCOC(=O)C(Nc1cccc(F)c1)c1ccccc1 (stereo unspecified)	none
CCCCNc1nc(SCC(=O)NCCC(C)C)nc2ccccc12	none
COc1cccc(OCC(=O)Nc2cccc(C(=O)O)c2C)c1	none
Cc1csc(N)c1-c1nc2ccccc2s1	none
O=C1C2=C(C(c3ccccc3)=NCCN2)C(c2ccc3c(c2)OCO3)N1c1ccccc1 (stereo unspecified)	none
CCCNC(=O)c1c(C)oc2ncnc(N3CCCCC3)c12	none
COc1ccc(/C=C(\C#N)C(N)=O)cc1OC	none
O=C(N1CCCC1)C1(S(=O)(=O)c2ccc(Cl)cc2)CC1	none
O=C1/C(=C\c2ccccc2)N2CCC1CC2	none
CC(C)C(C(=O)O)N1C(=O)/C(=C/c2ccccc2)SC1=S (stereo unspecified)	none
NC(=O)C1(N2CCCCC2)CCN(c2ccc(C(F)(F)F)cn2)CC1	none
CC(C)(C)NC(=O)c1ccc2c(c1)C(=O)N(Cc1ccco1)C2=O	none
O=C(NN1S(=O)(=O)c2ccccc2S1(=O)=O)c1ccc(OCc2ccccc2Br)cc1	none
N#C/C(=N\O)C(=O)c1ccco1	Ba CapD inh -4.6
CNC(=S)NNC(=O)c1cccn(Cc2cccc(C(F)(F)F)c2)c1=O	none
Cc1ccc(NC2OC(CO)C(O)C2O)cc1C (stereo unspecified)	none
COc1cccc(NC(=S)NNc2ccccc2)c1	none
COc1ccc(N(C(=O)c2ccncc2)S(=O)(=O)c2cccs2)cc1	Ba CapD inh -8.5
O=C(O)c1ccc(NC2OC(CO)C(O)C2O)cc1 (stereo unspecified)	Ba CapD inh -6.5
CC(Oc1ccc(Cl)cc1Cl)/C(N)=N/O (stereo unspecified)	none
O=C(CN1C2=NCCCN2c2ccccc21)c1ccc(Cl)cc1	none
CSc1ccc(S(=O)(=O)N2CCOCC2)cc1	none
Fc1cccc(Cl)c1CSCc1c(F)cccc1Cl	none
CC1CS/C(=C(/C(=O)O)C(=O)/C=C/c2cccc(O)c2)S1 (stereo unspecified)	Ba CapD inh -5.4
CC(C)CCNC(=O)c1cc2c(s1)CS(=O)(=O)C2	none
COc1cc(/C=C2\C(=O)NC(=S)N(c3ccc(C)cc3)C2=O)cc(Br)c1O	none
CNC(=S)Nc1cnn(Cc2cccc3ccccc23)c1	none
COc1cc(/C=C2\SC(=S)N(C(C(=O)O)C(C)C)C2=O)cc(OC)c1O (stereo unspecified)	none
CSC(SC)=C(C#N)C(=O)c1cccc(C(F)(F)F)c1	none
CSC(SC)=C(C#N)C(=O)c1ccccc1Cl	Ba CapD inh -4.7
Cc1c(C#N)c(O)n(CCO)c(=O)c1N=Nc1cccc(C(=O)O)c1	Ba CapD inh -8.3
CCc1nc(CN2CCN(c3ccc(C(F)(F)F)cn3)CC2)c(C)[nH]1	none
Cc1cc(N2CCOCC2)ccc1/C=C1\NC(=O)N(Cc2ccccc2)C1=O	none
COC(=O)c1noc(C)c1C(=O)/C=C/N1CCCCC1	none
COC(=O)C(=C/C=C/N1CCCCC1)C(=O)OC	Ba CapD inh -4.8
Cc1c(C)n(C(=O)CSc2nc3ccccc3s2)c2ccccc12	none
CCc1[nH]c(=S)[nH]c(=O)c1C#N	Ba CapD inh -6.5
CCOc1ccc(C=C(C#N)C#N)cc1	none
COc1cccc(/C=C/C(=O)O)c1	none
CC(C)(C)C(=O)Cn1nnc(-c2ccc(C(F)(F)F)cc2)n1	none
Cc1ccc(C)n1-c1ccc(CC(=O)O)cc1	none
CCc1[nH]c(=O)c(C#N)c2c1CCCC2	none
COc1ccc(CC(=O)N2CCc3ccccc32)cc1	none
N#C/C(=C\c1cccc(O)c1)C(=O)O	none
O=C(c1cnn2ccccc12)N(Cc1ccco1)C1CCCC1	none
CC1C(=O)N(Cc2ccc([N+](=O)[O-])cc2)c2ccccc2N1C(=O)C1CC1 (stereo unspecified)	none
OC1/C(=C/c2ccccc2)CN(Cc2ccccc2)C/C1=C\c1ccccc1 (stereo unspecified)	none
COc1cc(C=C(C#N)C#N)ccc1O	Ba CapD inh -4.3
O=C(/C=C/c1ccc(Cl)cc1Cl)NCCCn1ccnc1	none
CN(Cc1ccccc1)S(=O)(=O)c1ccc2c(c1)oc(=O)n2C	none
